# Sampled rows, rich in hits. Any-hit rate of the full collection: about 6.8%.
# Spn PMK inh – S. pneumoniae PMK inhibitors, primary screen, biochemical, mevalonate pathway, pilot trial included; inhibition, % at 10 µM; purified PMK, PK/LDH-coupled NADH absorbance 340 nm; AID 539, 2006; phosphomevalonate kinase (Streptococcus pneumoniae D39); 65,000 compounds, 0.49% hits;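 active = top-ranked compounds by inhibition in the single 10 µM screen, taking a fixed number of the strongest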;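 also: 0% = full reaction with DMSO carrier and 100% = background rate without enzyme reaction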
# Abs 340nm – compound light absorbance at 340 nm, profiling panel, artefact control, biochemical, MLSMR library, data from PS, PMK, MK assays. fold change at 10 µM. AID 708, 2007. 65,000 tested, under 10 active. compound absorbance at 340 nm, fold over control;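 active = at 10 µM dose, initial 340 nm absorbance at least 2 fold that of control wells; inactive = change under 2 fold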;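 also: initial absorbance extrapolated from kinetic A340 decline of NADH oxidation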
# Fluor 339 460 – intrinsic fluorescence of library compounds, ex339/em460 – biochemical, MLSMR library, data from DPM-DC assay, artefact control, profiling panel; compound autofluorescence, ex339/em460 nm, NADH buffer; active compounds read high; 1 = no-compound wells, NADH background; fluorescence fold increase at 10 µM; 65,000 compounds, 5.5% hits; AID 709, 2007;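 active = at 10 µM, mean starting fluorescence two-fold or more over control wells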;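 also: signal is the first read of a kinetic run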
# NADH coupling – inhibitors of PK/LDH coupling enzymes, profiling panel, artefact control, biochemical, MLSMR library. coupled PK/LDH NADH assays, four targets. IC50, µM (titrated, usually from 10 µM), for inactives: at the top dose inhibition. 65,000 compounds, 0.02% hits. AID 774, 2007;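 active = single-dose screening hits from any of four coupled enzyme assays that gave an IC50 when retested across doses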;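 also: the DPM-DC format reads NADH fluorescence rather than 340 nm absorbance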
# MK inhibit – S. pneumoniae MK inhibitors, primary screen, biochemical, PK/LDH-coupled NADH absorbance | mevalonate kinase [Streptococcus pneumoniae D39] | purified MK, PK/LDH-coupled NADH absorbance 340 nm | 65,000 compounds, 0.48% hits | inhibition, % at 10 µM;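 active = ranked among the strongest by inhibition in the single 10 µM screen, a fixed top-ranked set picked for dose follow-up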
# DPM-DC inhibit – S. pneumoniae DPM-DC inhibitors, primary screen, biochemical, PK/LDH-coupled NADH fluorescence; diphosphomevalonate decarboxylase (Streptococcus pneumoniae D39); purified DPM-DC; calls only at 10 µM; 65,000 compounds, 0.49% hits; AID 556, 2006;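 active = the 320 compounds with the highest percent inhibition in the single-dose primary screen, excluding strongly autofluorescent ones, cut at about 32% in these data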;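 also: kinetic rate of NADH fluorescence loss reporting ADP formed by the decarboxylase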
# * = called active by the depositor; i = inactive; · = no result shown; + = active, no number; [ ] = remark or other dose.
SMILES,Spn PMK inh,Abs 340nm,Fluor 339 460,NADH coupling,MK inhibit,DPM-DC inhibit
O=C(NCc1ccco1)c1cc2ccccc2o1,0,1,1,0%,0,i
CC1(C)CC(=O)c2cc(OCC(=O)N3CCN(c4ccccc4F)CC3)ccc2O1,26*,0.99,2.6*,6%,4,+[may fluoresce]
CCOC(=O)c1c(C)nc2ccccn12,11,1,1.1,6%,6,i
Cc1ccc(N2CCn3c2nc2c3c(=O)n(CCc3ccccc3)c(=O)n2C)cc1,18,1,2.4*,10%,9,i
Nc1ccc2nn(-c3cccc4ccccc34)nc2c1,1,1.1,2.2*,2%,2,·
Cc1ccc(O)c(CC(C)C)n1,0,1.1,2*,3%,2,i
CCn1ncc(Br)c1C(=O)Nc1sc2c(c1C(=O)OC)CCC2,2,1.1,2.5*,9%,6,i
Cc1ccc2cc3c(NC(=O)CC(C)C)nn(C)c3nc2c1,0,1,2,6%,15,i
CC(C)Cc1nc2oc3c(NCc4cccnc4)ncnc3c2c2c1CCC2,16,1,2.6*,19%,11,i
COc1cccc(OC)c1OCCCc1c(C)n[nH]c1C,14,0.99,1,5%,0,i
CCN(CC)C(=O)CSc1nc2cc3c(cc2c(=O)n1Cc1ccc2c(c1)OCO2)OCO3,18,0.99,1.1,8%,7,i
COc1ccc(N=c2oc3cc(O)ccc3cc2C(=O)NCC2CCCO2)c(OC)c1 (configuration not stated),13,1.1,3.8*,9%,4,·
CC1CCN(C(=O)CSc2nnc(-c3cc4ccccc4cc3O)n2Cc2ccco2)CC1,0,0.98,1.1,1%,2,i
CCCCCC(=O)Nc1cc(N(C)C)nc2ccccc12,4,1.1,2.2*,2%,0,·
CCn1c(COc2ccccc2C)nnc1SCC(=O)CC(=O)Nc1ccccc1,9,1,1.1,4%,3,i
CN(C)/C=C1\C(=O)c2ccc(N(C)C)nc2CC1c1ccccc1 (configuration not stated),8,1.1,2*,8%,0,i
O=C(NCCCO)c1ccc2[nH]c3ccccc3c2c1,10,1,2.7*,11%,2,i
Cc1ccc(CNC(=O)c2cc3c(=O)n4ccccc4nc3n(CC3CCCO3)c2=N)cc1 (configuration not stated),8,1,2.4*,5%,1,·
CCOC(=O)c1cc2sc(C)cc2n1CC(=O)N1CCN(C(=O)c2ccco2)CC1,17,1,1.1,20%,42*,i
CCOc1ccc(-c2cc(C(=O)N3CCN(C)CC3)c3ccccc3n2)cc1,9,1.1,5.2*,5%,0,·
COc1ccc(-c2nnc(-c3ccc(N(C)C)cc3)o2)cc1,1,1.1,2.1*,1%,0,·
CCN(CC)C(=O)CC(c1ccc(F)cc1)c1ccco1 (configuration not stated),0,1,1.1,0%,0,i
Cc1ccccc1-c1nc2cc(N)ccc2o1,11,1,3.1*,18%,9,+
Cc1ccc(P(=Nc2ccccc2)(N2CCOCC2)N2CCOCC2)o1,15,1,1.1,8%,10,i
COc1ccccc1-c1nnc2sc(-c3ccc(N(C)C)cc3)nn12,3,1,2.3*,10%,3,+
N#Cc1ccc(Oc2cccnc2)cc1C#N,8,1,0.95,6%,4,i

# Source: PubChem (SRMLSC)
